Bioassay records from PubChem.
This is one part of a sample in which hits are shown more often than they occur.
Tgondii IFNg = T. gondii growth inhibition with IFN-gamma, primary screen, cell-based; Toxoplasma gondii growth in IFN-gamma-treated host cells; hits give low values; activity change, negative = inhibition, % (no concentration beside the values); 69,000 tested, 3.8% active; in the data active means activity change below about -70%, passing the limit was not always enough;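 further: host cells are HeLa cells infected with Toxoplasma gondii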
Hits are given with their value; i = inactive; ! = a repeat was not active.

SMILES	Tgondii IFNg
CCc1ccc(CN2CCC3(CC2)CN(C)CCN3C)nc1	i
O=C(NCc1ccccn1)c1cc2cccnc2n(Cc2ccc(F)cc2)c1=O	i
Cc1cc(C(O)CN2CC=C(c3ccc(F)cc3)CC2)c(C)s1 (stereo not given)	i
CN1CC(C(=O)O)CN2CCN(C(=O)c3ccncc3F)CC2C1 (stereo not given)	i
CCCCCOc1c(OC)ccc2cc(C(=O)NCc3ccc4c(c3)OCO4)c(=O)[nH]c12	-74!
O=C(Nc1ccc2c(c1)OCO2)c1cc2cccnc2n(Cc2ccc(F)cc2)c1=O	i
CCOC(=O)Cc1csc(NC(=O)c2cc3cccnc3n(Cc3ccccc3)c2=O)n1	i
O=C(NCc1ccco1)c1cc2cccnc2n(Cc2ccccc2)c1=O	i
CCOC(=O)c1cncn1C(C)c1ccccc1 (stereo not given)	i
O=C(Nc1ccc(F)cc1F)c1c(O)c2cccnc2n(Cc2ccccc2)c1=O	i
CS(=O)(=O)NCc1cncc2c1CCN(C1CCOC1)C2 (stereo not given)	i
c1cnc(N2C[C@H]3CN(Cc4nccs4)C[C@H]3C2)nc1	i
CC(N)Cc1c[nH]c2ccc(OCc3cccs3)cc12 (stereo not given)	i
O=C(Nc1ccccc1F)c1c(O)c2cccnc2n(Cc2ccccc2)c1=O	i
Cc1cccc(CN2C[C@H]3OCCN(C)[C@H]3C2)n1	i
Cc1ccc(CN2C[C@@H]3OCCN(c4ncccn4)[C@H]3C2)s1	i
CC(C)c1nccc(CN2CCC3(CC2)C(=O)NCCN3C)n1	i
Cc1nc(CN2CCC3(C2)CN(C(=O)c2cccnc2)C3)cs1	i
N#CC(O[C@@H]1O[C@H](CO[C@@H]2O[C@H](CO)[C@@H](O)[C@H](O)[C@H]2O)[C@@H](O)[C@H](O)[C@H]1O)c1ccccc1 (stereo not given in full)	i
O=C(Nc1cc(F)ccc1F)c1c(O)c2cccnc2n(Cc2ccccc2)c1=O	i
Cc1ccc(NC(=O)c2c(O)c3cccnc3n(Cc3ccccc3)c2=O)cc1C	i
Cc1noc(C[C@@H]2COC[C@@H]3CN(Cc4ccccn4)C[C@@H]32)n1	i
COc1ccc(CC(=O)N2CCN(Cc3ccc4c(c3)OCO4)CC2)cc1OC	i
C=CCN1CC[C@]2(C)c3cc(O)ccc3CC1[C@@H]2C	i
CCN1CCOCC2(CCCN(C(=O)c3cccnc3)C2)C1 (stereo not given)	i
SMILES	Tgondii IFNg
c1cc(CN2CCOCC3(CCNCC3)C2)ccn1	i
O=C(NCc1ccc2c(c1)OCO2)c1c(O)c2cccnc2n(Cc2ccccc2)c1=O	-77
Fc1cccc([C@H]2CN(Cc3ccco3)[C@@H]3C4CCN(CC4)[C@H]23)c1F	i
COc1ccccc1NC(=O)c1c(O)c2cccnc2n(Cc2ccccc2)c1=O	i
C[C@H]1CN([C@@H](C)CO)C(=O)CCCn2nncc2CO[C@@H]1CN(C)C(=O)Oc1cccc2ccccc12	i
C=C1[C@@H](C)[C@H]2[C@H](Cc3ccccc3)NC(=O)[C@]23OC(=O)/C=C/[C@H](O)CCC[C@@H](C)C/C=C/[C@H]3[C@@H]1O	-98
O=C(NCc1ccccc1Cl)c1c(O)c2cccnc2n(Cc2ccccc2)c1=O	-108
Cc1cc(CC(=O)N2CCCN(C)C3(CCN(C)CC3)C2)on1	i
O=C(CN1C2CCC1CC(O)(c1ccc(F)cc1)C2)NCc1ccco1 (stereo not given)	i
NC(=O)c1cn(C2OC(CO)[C@H](O)[C@@H]2O)c2ncnc(N)c12 (stereo not given in full)	-83
CCN1C[C@@H]2c3nc(Nc4ccccc4)ncc3CS(=O)(=O)[C@H]2C1	i
CC[C@@H]1[C@@H](C)O[C@@](O)([C@@H](C)[C@H](O)[C@H](C)[C@H]2OC(=O)/C=C/C=C/[C@H](C)[C@H]([C@@H](C)[C@@H](O)[C@H](C)[C@@]3(O)C[C@@H](O[C@H]4C[C@H](O)[C@H](O)[C@H](C)O4)[C@H](CC)[C@@H](C)O3)OC(=O)/C=C/C=C/[C@H]2C)C[C@H]1O[C@H]1C[C@H](O)[C@H](O)[C@H](C)O1	-75
c1cnc(N2CCO[C@H]3CN(Cc4cccs4)C[C@@H]32)nc1	-71
CC(C)(C)OC(=O)c1ncn2c1[C@@H]1CCCN1C(=O)c1c(Br)cccc1-2	i
CN1CCC2(c3cccc(O)c3)Cc3nc4ccccc4cc3CC2C1 (stereo not given)	i
CC(C)N1CCO[C@@H]2CN(Cc3nccs3)C[C@@H]21	i
Cc1cccc(NC(=O)c2cc3cccnc3n(Cc3ccccc3)c2=O)c1C	i
CCCCCCC(C)(C)c1ccc(C2CC(O)CCC2CCCO)c(O)c1 (stereo not given)	-79
O=C(Nc1ccncc1)c1cc2cccnc2n(Cc2ccccc2)c1=O	i
C=CCOC1C2CCC1N(Cc1cccc(C)n1)CCO2 (stereo not given)	-71
CC12CCC3C4CCCC=C4CCC3C1CCC2O (stereo not given)	i
C[C@@H]1O[C@@H](O[C@H]2C[C@@H](O)[C@]3(CO)C4C(CC[C@]3(O)C2)[C@@]2(O)CC[C@H](C3=CC(=O)OC3)[C@@]2(C)C[C@H]4O)[C@H](O)[C@H](O)[C@H]1O (stereo not given in full)	-78
O=S(=O)(c1ccc(F)cc1)N1CC[C@@H]2CNC[C@@H]21	i
Cc1ccc2c(n1)N(C)CCN(Cc1nccn1C)C2	i
CCNC(=O)[C@H]1O[C@@H](n2cnc3c(N)ncnc32)[C@H](O)[C@@H]1O	i
SMILES	Tgondii IFNg
CC(C)[C@]12O[C@H]1[C@@H]1O[C@]13[C@]1(O[C@H]1C[C@H]1C4=C(CC[C@@]13C)C(=O)OC4)[C@@H]2O	-83
OC1(c2ccc(Cl)cc2)c2ccccc2C2=NCCN21 (stereo not given)	i
CN(Cc1ccccc1)[C@@H]1CC2CCC1N2 (stereo not given in full)	i
Cc1cccc(CN2CC[C@@H]3OCCN(S(=O)(=O)C4CC4)[C@@H]3C2)n1	i
C[C@]12CCC(=O)C=C1CCC1C2CC[C@@]2(C)C1CC[C@@H]2O (stereo not given in full)	-88
Cc1ccc(NC(=O)c2c(O)c3cccnc3n(Cc3ccccc3)c2=O)cc1F	i
CC(=O)N1C2CCC1[C@@H](N(C)Cc1ccccc1)C2 (stereo not given in full)	i
O=C(Nc1ccc(Cl)cc1)c1c(O)c2cccnc2n(Cc2ccccc2)c1=O	i
O=C(NCc1ccco1)c1c(O)c2cccnc2n(Cc2ccccc2)c1=O	-99
O=C(NCc1cccnc1)c1cc2cccnc2n(Cc2ccccc2F)c1=O	i
O=C(Cn1ncnn1)N1C[C@@H](c2cccc(F)c2F)[C@@H]2[C@H]1C1CCN2CC1	i
C[C@]12CC[C@H]3[C@@H](CCC4=CC(=O)CC[C@@H]43)[C@@H]1CC[C@@H]2O	-76
c1ccc(CN2CCOCC3(CCN(c4ccccn4)C3)C2)nc1 (stereo not given)	i
CC(c1cccc(F)c1)n1cc(C(=O)O)nn1 (stereo not given)	i
Cc1ccc(NC(=O)c2c(O)c3cccnc3n(Cc3ccccc3)c2=O)c(F)c1	i
COc1cc2c(cc1OC)[C@@H]1C(=O)c3ccc(OC)c(CC=C(C)C)c3O[C@@H]1CO2	i
O=C1NC(=O)c2c1c1c3ccccc3n3c1c1c2c2ccccc2n1C1CCC3O1	i
O=C(Nc1cccc(F)c1)c1c(O)c2cccnc2n(Cc2ccccc2)c1=O	i
Cc1ccccc1CNC(=O)c1c(O)c2cccnc2n(Cc2ccccc2)c1=O	-119
Cc1cccnc1CN1C[C@@H](C(=O)N2CCCCO2)[C@@H]2OCC[C@H]21	i
CNc1ncc(C(=O)N2CCN3CCN(C)C(=O)C3C2)cn1 (stereo not given)	i
